From PubChem BioAssay (Tox21)
Inconclusive results are not listed. Calls of active or inactive are those of the source. Unless noted, the call rests on the fitted dose curve; in most records, active means well fitted curve in the direction sought with a large enough effect in the repeat runs; inconclusive means weak or mixed curves; inactive means no such curve, though single readings can be large; an effect the other way counts as inactive or inconclusive.

How the values were obtained:
[1] = qHTS assay to identify small molecule agonists of the TGF-beta/Smad signaling pathway - cell viability counter screen (AID 1346829); further: top concentration of the series differs between compounds; nearly all actives have a fitted effect of over 45% in size
How it was run: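 HEK 293T SBE-bla line, 5 hr compound exposure at 37 C, multiplexed CellTiter-Glo viability read by luminescence.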

[2] = qHTS assay to identify small molecule agonists of the TGF-beta/Smad signaling pathway (AID 1346859; active means well fitted activation curve with a large enough effect in the signal ratio in the repeat runs, not every such curve was filed as active; the % refers to the signal ratio; further: series mostly up to about 77 µM)
How it was run: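 SBE-bla HEK293T cells plated overnight, then compound exposure for 5 h at 37 C. Beta-lactamase reporter read with LiveBLAzer B/G FRET substrate after 2 h at room temperature, fluorescence at 405 nm excitation, 460/530 nm emission.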

[3] = molecular target: Thyrotropin-releasing hormone receptor (Homo sapiens) (UniProt P34981); assay: qHTS assay to identify small molecule agonists of the thyrotropin-releasing hormone receptor (TRHR) signaling pathway (AID 1346891; calls by dose curve; further: series mostly up to about 58 µM)
How it was run: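 HEK293 cells expressing TRHR plated 18 h at 37 C/5% CO2, calcium dye-loaded 2 h at 37 C, then compound added (agonist mode); kinetic calcium fluorescence read 3 min at 1 s intervals; 15 concentrations in triplicate.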

[4] = Human pregnane X receptor (PXR) small molecule agonists, qHTS cell viability counter screen (AID 1346977); further: nearly all actives have a fitted effect of over 50% in size
How it was run: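 PXR-Luc HepG2 cells (2,000/well, 5% charcoal-stripped FBS) preincubated 5 hr, then exposed to compounds 24 hr at 37 C. Viability read in the same wells by CellTiter-Fluor fluorescence, reagent added at 23 hr, 1 hr incubation.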

[5] = Caspase-3/7 induction in CHO-K1 cells by small molecules, qHTS cell viability counter screen (AID 1346979); further: nearly all actives have a fitted effect of over 35% in size
How it was run: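 Wild-type CHO-K1 cells (1,500/well) treated with compound after 5 h plating; after 16 h at 37C, viability read as CellTiter-Fluor fluorescence following 1 h reagent incubation, in the same wells as the caspase read.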

[6] = Caspase-3/7 induction in CHO-K1 cells by small molecules, qHTS assay (AID 1346980); further: nearly all actives have a fitted effect of over 15% in size
How it was run: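 Luminescent Caspase-Glo 3/7 read (30min, room temperature) quantified apoptosis induction. Cells were wild-type CHO-K1, treated with compound for 17hr at 37 C and 5% CO2.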

[7] = Caspase-3/7 induction in HepG2 cells by small molecules, qHTS cell viability counter screen (AID 1346981); further: series mostly up to about 92 µM; nearly all actives have a fitted effect of over 30% in size
How it was run: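 Steps: seed 2,000 HepG2 cells per well; incubate 5 hr at 37 C; pin-add compounds in DMSO; incubate 16 hr; add CellTiter-Fluor; after 1 hr at 37 C and 5% CO2, read fluorescence.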

[8] = molecular target: Nuclear receptor subfamily 1 group I member 2 (Homo sapiens) (UniProt O75469); assay: Human pregnane X receptor (PXR) small molecule agonists, qHTS assay (AID 1346982); further: nearly all actives have a fitted effect of over 35% in size; further: potency means the concentration at half of the fitted maximal effect
How it was run: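 Agonist mode qHTS: PXR-Luc HepG2 cells plated 5 hr before DMSO-dissolved compounds were pinned in, cultured 24 hr at 37 C, 5% CO2; ONE-Glo luminescence readout.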

[9] = molecular target: Cytochrome P450 2D6 (Homo sapiens) (UniProt P10635); assay: Cytochrome P450 Family 2 Subfamily D Member 6 (CYP2D6) small molecule antagonists: luciferase reporter qHTS assay (AID 1671196); further: nearly all actives have a fitted effect of over 50% in size; further: potency means the concentration at half of the fitted maximal effect; on activity change, negative = inhibition: series mostly up to about 120 µM
How it was run: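 P450-Glo format: CYP2D6 converts a proluciferin substrate to luciferin in an NADPH-driven reaction lasting 1 h at room temperature. Light output, proportional to CYP2D6 activity, reflects interference by test chemicals.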

[10] = molecular target: Cytochrome P450 2C19 (Homo sapiens) (UniProt P33261); assay: Cytochrome P450 Family 2 Subfamily C Member 19 (CYP2C19) small molecule antagonists: luciferase reporter qHTS assay (AID 1671197); further: nearly all actives have a fitted effect of over 65% in size; further: potency means the concentration at half of the fitted maximal effect; on activity change, negative = inhibition: series mostly up to about 120 µM
How it was run: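 First, compounds are pinned into enzyme-substrate mix and held 10 min at room temperature. Second, NADPH regeneration solution is added and plates incubate 1 h at 37C. Third, detection reagent is added and luminescence read after 20 min.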

[11] = molecular target: Cytochrome P450 2C9 (Homo sapiens) (UniProt P11712); assay: Cytochrome P450 Family 2 Subfamily C Member 9 (CYP2C9) small molecule antagonists: luciferase reporter qHTS assay (AID 1671198); further: nearly all actives have a fitted effect of over 50% in size; further: potency means the concentration at half of the fitted maximal effect; on activity change, negative = inhibition: series mostly up to about 120 µM
How it was run: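 Enzyme-substrate mix preincubated with compound 10 min at room temperature; reaction started with NADPH regeneration solution, 1 h 37C. Luminescent luciferin product read after 20 min detection reagent.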

[12] = molecular target: Cytochrome P450 1A2 (Homo sapiens) (UniProt P05177); assay: Cytochrome P450 Family 1 Subfamily A Member 2 (CYP1A2) small molecule antagonists: luciferase reporter qHTS assay (AID 1671199); further: nearly all actives have a fitted effect of over 50% in size; further: potency means the concentration at half of the fitted maximal effect; on activity change, negative = inhibition: series mostly up to about 120 µM
How it was run: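 Inhibition of CYP1A2 conversion of proluciferin to luciferin, detected by luminescence. Reaction run 1 h at room temperature with NADPH regeneration after brief compound preincubation.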

[13] = molecular target: Voltage-gated inwardly rectifying potassium channel KCNH2 (Homo sapiens) (UniProt Q12809); assay: Human Ether-a-go-go-Related Gene (hERG) channel small molecule antagonists: fluorescence cell-based qHTS assay (AID 1671200)
How it was run: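 hERG-U2OS cells plated overnight at 37 C, loaded with FluxOR II dye 1 h at RT in dark; after 10 min, thallium stimulus added. Fluorescence (480/540 nm) read kinetically for 2 min at 1 s intervals.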

[14] = molecular target: Cytochrome P450 3A4 (Homo sapiens) (UniProt P08684); assay: Cytochrome P450 Family 3 Subfamily A Member 4 (CYP3A4) small molecule antagonists: luciferase reporter qHTS assay (AID 1671201)
How it was run: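 P450-Glo CYP3A4 luminescent assay: compounds preincubated 10 min at room temperature with enzyme and proluciferin substrate, NADPH regeneration added, 1 h room-temperature reaction, stopped with luciferin detection reagent; luminescence read after 20 min. Ketoconazole positive control.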

[15] = molecular target: Thyrotropin-releasing hormone receptor (Homo sapiens) (UniProt P34981); assay: qHTS assay to identify small molecule antagonists of the thyrotropin-releasing hormone receptor (TRHR) signaling pathway (AID 1346877; active means well fitted inhibition curve with a large enough effect in the repeat runs, not every such curve was filed as active; further: series mostly up to about 51 µM)
How it was run: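 Cells (TRHR-HEK293) are plated and kept 18 h at 37 °C/5% CO2. A calcium-sensitive dye is added for 2 h, compound follows for 5 min at room temperature, and TRH is then given at 1 nM final.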

[16] = Caspase-3/7 induction in HepG2 cells by small molecules, qHTS assay (AID 1346978); further: nearly all actives have a fitted effect of over 15% in size
How it was run: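 Caspase-3/7 induction was measured by Caspase-Glo 3/7 luminescence (30 min, room temperature) after a 17 hr compound exposure of wild-type HepG2 cells seeded at 2,000 per well and pre-incubated 5 hr.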

[17] = molecular target: Nuclear receptor subfamily 1 group I member 2 (Homo sapiens) (UniProt O75469); assay: CYP3A4 induction through human pregnane X receptor (PXR) by small molecules, qHTS assay (AID 1346984); further: nearly all actives have a fitted effect of over 40% in size
How it was run: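 Steps: seed DPX-2 cells, 5 hr at 37C; pin-transfer compounds; 24 hr at 37C; add Luciferin-IPA (3uM final), 3 hr at 37C; add One-Glo, 30 min RT; read luminescence.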

[18] = molecular target: Nuclear receptor subfamily 1 group I member 2 (Homo sapiens) (UniProt O75469); assay: Human pregnane X receptor (PXR) activation by small molecules, qHTS assay (AID 1346985); further: nearly all actives have a fitted effect of over 40% in size
How it was run: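 DPX-2 cells (HepG2 co-transfected with a PXR response element and a CYP3A4-promoter luciferase construct) were seeded at 2,000 per well, rested 5 hr at 37C, then exposed to DMSO-dissolved compounds for 24 hr. Activation was read as luciferase luminescence.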
On the % scale 0 is the no-effect control and ±100 the full control effect.

Sequence of Cytochrome P450 2C19 (Homo sapiens) (P33261 whole entry, looked up): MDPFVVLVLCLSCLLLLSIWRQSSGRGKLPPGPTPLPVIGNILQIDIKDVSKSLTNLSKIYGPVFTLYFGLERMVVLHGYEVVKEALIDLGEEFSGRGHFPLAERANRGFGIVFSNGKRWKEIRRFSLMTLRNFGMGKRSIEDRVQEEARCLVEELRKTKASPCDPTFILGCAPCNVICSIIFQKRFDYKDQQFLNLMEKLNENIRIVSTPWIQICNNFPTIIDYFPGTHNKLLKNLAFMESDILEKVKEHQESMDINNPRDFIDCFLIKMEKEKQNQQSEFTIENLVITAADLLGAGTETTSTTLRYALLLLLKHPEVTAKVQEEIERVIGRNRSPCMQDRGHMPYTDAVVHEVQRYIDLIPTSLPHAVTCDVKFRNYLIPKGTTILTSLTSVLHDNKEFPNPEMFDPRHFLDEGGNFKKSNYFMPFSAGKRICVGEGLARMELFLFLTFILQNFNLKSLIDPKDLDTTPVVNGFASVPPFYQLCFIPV
Sequence of Cytochrome P450 2C9 (Homo sapiens) (P11712 whole entry, looked up): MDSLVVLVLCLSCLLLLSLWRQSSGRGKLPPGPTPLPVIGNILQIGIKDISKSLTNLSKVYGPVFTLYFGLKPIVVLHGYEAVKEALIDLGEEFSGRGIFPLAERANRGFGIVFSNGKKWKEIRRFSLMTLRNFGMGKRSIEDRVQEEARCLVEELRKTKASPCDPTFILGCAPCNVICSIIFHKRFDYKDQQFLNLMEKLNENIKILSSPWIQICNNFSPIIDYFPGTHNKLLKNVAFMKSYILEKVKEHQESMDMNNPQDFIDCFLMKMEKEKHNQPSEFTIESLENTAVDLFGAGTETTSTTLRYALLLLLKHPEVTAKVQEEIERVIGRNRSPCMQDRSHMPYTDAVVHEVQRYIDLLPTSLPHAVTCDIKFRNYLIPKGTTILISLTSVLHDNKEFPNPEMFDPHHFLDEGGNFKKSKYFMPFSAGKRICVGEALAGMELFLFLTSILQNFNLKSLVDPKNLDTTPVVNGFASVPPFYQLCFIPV
Sequence of Thyrotropin-releasing hormone receptor (Homo sapiens) (P34981 whole entry, looked up): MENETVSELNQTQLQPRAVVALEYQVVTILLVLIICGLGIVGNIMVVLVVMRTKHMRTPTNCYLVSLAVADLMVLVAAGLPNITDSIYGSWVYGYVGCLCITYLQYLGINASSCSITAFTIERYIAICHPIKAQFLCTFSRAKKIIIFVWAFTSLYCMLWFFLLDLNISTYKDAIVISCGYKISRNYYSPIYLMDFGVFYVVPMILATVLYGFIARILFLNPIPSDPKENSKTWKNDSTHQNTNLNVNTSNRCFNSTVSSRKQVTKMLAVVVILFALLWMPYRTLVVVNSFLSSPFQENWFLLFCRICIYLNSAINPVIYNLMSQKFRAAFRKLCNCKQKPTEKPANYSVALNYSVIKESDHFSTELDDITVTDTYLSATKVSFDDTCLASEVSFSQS
Sequence of Nuclear receptor subfamily 1 group I member 2 (Homo sapiens) (O75469 whole entry, looked up): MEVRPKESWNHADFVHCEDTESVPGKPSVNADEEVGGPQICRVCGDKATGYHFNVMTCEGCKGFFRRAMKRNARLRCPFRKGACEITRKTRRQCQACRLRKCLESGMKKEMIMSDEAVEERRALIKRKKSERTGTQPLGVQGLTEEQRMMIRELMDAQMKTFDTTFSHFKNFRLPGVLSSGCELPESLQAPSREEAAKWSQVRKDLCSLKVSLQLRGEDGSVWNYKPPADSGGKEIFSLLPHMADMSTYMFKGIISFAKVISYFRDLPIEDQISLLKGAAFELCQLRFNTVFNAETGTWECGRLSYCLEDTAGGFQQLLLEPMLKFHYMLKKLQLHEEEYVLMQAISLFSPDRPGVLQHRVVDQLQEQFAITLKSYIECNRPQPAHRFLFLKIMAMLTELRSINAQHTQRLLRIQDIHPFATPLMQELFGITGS
Sequence of Cytochrome P450 1A2 (Homo sapiens) (P05177 whole entry, looked up): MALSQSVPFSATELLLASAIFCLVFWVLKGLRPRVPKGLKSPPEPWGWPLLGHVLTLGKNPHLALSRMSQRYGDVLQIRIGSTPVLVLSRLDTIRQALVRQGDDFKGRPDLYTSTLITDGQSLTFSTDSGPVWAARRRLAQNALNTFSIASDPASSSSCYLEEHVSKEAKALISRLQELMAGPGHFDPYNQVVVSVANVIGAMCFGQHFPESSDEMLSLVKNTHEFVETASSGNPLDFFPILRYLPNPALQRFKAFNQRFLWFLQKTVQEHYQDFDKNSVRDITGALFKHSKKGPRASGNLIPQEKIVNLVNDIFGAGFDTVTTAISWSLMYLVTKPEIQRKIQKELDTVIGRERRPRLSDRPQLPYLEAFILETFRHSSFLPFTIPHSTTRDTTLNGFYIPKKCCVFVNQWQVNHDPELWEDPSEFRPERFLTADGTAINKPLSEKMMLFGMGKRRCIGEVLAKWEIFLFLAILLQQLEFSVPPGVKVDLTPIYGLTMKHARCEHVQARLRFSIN
Sequence of Cytochrome P450 3A4 (Homo sapiens) (P08684 whole entry, looked up): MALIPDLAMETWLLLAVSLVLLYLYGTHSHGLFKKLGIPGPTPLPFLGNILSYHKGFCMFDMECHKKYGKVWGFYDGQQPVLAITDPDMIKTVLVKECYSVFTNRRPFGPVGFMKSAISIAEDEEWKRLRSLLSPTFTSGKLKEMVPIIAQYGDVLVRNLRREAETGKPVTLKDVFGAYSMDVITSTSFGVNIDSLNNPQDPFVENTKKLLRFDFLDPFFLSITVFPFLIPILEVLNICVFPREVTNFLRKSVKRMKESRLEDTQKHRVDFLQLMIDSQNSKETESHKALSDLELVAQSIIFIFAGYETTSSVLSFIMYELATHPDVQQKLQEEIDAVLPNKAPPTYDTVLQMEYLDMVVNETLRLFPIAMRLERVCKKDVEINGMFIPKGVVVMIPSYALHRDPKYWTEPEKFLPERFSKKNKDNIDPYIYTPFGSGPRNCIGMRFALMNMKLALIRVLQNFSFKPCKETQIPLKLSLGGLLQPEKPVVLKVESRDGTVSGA
Sequence of Cytochrome P450 2D6 (Homo sapiens) (P10635 whole entry, looked up): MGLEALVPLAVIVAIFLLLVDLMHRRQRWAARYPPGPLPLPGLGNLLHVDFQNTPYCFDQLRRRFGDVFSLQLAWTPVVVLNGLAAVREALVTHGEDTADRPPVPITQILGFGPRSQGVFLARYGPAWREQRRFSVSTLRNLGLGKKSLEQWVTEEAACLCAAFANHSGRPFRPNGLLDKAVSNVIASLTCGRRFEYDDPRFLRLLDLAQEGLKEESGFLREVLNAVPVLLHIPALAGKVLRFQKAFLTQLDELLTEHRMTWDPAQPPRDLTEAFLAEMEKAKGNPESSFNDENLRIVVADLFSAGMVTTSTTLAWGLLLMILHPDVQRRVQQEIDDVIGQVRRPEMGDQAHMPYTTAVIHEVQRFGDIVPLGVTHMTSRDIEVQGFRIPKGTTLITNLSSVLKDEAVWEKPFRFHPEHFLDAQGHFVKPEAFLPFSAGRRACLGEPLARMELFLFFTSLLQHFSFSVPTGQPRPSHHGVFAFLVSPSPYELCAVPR
Sequence of Voltage-gated inwardly rectifying potassium channel KCNH2 (Homo sapiens) (Q12809 whole entry, looked up): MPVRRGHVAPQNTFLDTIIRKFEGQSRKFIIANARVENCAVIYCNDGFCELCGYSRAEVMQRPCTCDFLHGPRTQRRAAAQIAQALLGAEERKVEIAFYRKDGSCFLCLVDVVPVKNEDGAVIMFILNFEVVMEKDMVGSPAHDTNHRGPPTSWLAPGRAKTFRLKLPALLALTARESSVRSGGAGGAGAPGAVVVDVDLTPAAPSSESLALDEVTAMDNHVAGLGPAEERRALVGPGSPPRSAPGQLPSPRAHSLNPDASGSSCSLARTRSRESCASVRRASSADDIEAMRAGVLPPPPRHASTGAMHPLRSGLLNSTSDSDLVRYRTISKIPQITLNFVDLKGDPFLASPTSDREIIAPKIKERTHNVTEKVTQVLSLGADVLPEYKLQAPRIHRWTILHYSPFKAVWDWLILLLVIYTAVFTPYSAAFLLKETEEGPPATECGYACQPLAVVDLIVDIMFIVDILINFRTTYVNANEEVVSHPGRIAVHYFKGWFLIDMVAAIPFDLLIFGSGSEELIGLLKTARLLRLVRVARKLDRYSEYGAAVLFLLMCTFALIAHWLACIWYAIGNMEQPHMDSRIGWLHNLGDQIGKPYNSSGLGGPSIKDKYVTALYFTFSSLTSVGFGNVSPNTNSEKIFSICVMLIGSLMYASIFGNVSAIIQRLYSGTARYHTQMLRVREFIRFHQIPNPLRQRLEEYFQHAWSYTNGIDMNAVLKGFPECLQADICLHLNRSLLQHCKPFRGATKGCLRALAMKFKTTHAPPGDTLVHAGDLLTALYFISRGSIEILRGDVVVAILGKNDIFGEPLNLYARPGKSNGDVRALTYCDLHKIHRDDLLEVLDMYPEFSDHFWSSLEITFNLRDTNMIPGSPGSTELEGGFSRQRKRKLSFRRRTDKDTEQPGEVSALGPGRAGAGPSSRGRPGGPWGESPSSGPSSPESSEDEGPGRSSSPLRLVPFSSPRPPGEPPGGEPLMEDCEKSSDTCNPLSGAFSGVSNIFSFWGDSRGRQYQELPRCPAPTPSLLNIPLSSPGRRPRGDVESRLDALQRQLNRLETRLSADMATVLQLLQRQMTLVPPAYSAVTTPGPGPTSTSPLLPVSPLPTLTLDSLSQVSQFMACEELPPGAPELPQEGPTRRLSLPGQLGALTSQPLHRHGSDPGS

COC(=O)c1ccccc1Cl
inactive: outcome [1] | outcome [2] | Potency [3] | outcome [4] | Potency [5] | outcome [6] | outcome [7] | Potency [8] | Potency [9] | Potency [10] | Potency [11] | Potency [12] | Potency [13] | Potency [14]

CC(C)(Sc1cc(C(C)(C)C)c(O)c(C(C)(C)C)c1)Sc1cc(C(C)(C)C)c(O)c(C(C)(C)C)c1
inactive: outcome [1] | outcome [2] | outcome [15] | Potency [3] | outcome [4] | outcome [6] | outcome [7] | Potency [13]

NNC(=O)OCc1ccccc1
active: Potency [8] 54.5 µM | Potency [11] 56.4 µM | Potency [12] 15.9 µM
inactive: outcome [1] | outcome [2] | outcome [15] | Potency [3] | outcome [4] | Potency [5] | outcome [6] | outcome [7] | Potency [9] | Potency [13] | Potency [14]

CC(CN1CC(=O)NC(=O)C1)N1CC(=O)NC(=O)C1 (centres undefined)
inactive: outcome [1] | outcome [2] | outcome [15] | Potency [3] | outcome [4] | outcome [6] | Potency [10] | Potency [11] | Potency [12] | Potency [13] | Potency [14]

CCOC(=O)CC(C(C)=O)C(C)=O
inactive: outcome [1] | outcome [2] | Potency [3] | outcome [4] | outcome [6] | outcome [7] | Potency [8] | Potency [9] | Potency [10] | Potency [12] | Potency [13] | Potency [14]

O=C(CCBr)N1CCN(C(=O)CCBr)CC1
inactive: outcome [1] | outcome [2] | Potency [3] | outcome [4] | outcome [16] | Potency [5] | outcome [6] | outcome [7] | Potency [8] | outcome [17] | outcome [18] | Potency [10] | Potency [11] | Potency [13] | Potency [14]

CCCc1ncc(C(=O)O)s1
inactive: outcome [1] | outcome [2] | Potency [3] | outcome [4] | outcome [16] | Potency [5] | outcome [6] | outcome [7] | Potency [8] | Potency [9] | Potency [10] | Potency [11] | Potency [12] | Potency [13] | Potency [14]

C[C@@H]1NC(=O)[C@@H](N)CNC(=O)[C@H](C2CCNC(N)=N2)NC(=O)/C(=C/NC(N)=O)NC(=O)[C@H](CNC(=O)C[C@@H](N)CCCN)NC1=O (some centres undefined)
inactive: activity change, negative = cytotoxicity [1] -5.87% [at 0.29 µM] | activation [2] 2.64% [at 0.29 µM] | activation [3] -0.265% [at 0.218 µM] | activity change, negative = cytotoxicity [4] -2.73% [at 0.349 µM] | caspase activation [16] -1.07% [at 0.349 µM] | caspase-3/7 activation [6] 0.0211% [at 0.349 µM] | activity change, negative = cytotoxicity [7] -0.309% [at 0.349 µM] | activation [8] -4.64% [at 0.349 µM] | outcome [17] | outcome [18] | activity change, negative = inhibition [9] -6.52% [at 0.435 µM] | activity change, negative = inhibition [11] 3.32% [at 0.435 µM] | activity change, negative = inhibition [12] 10.4% [at 0.435 µM] | activity change, negative = inhibition [13] 0.491% [at 0.29 µM] | activity change, negative = inhibition [14] 1.92% [at 0.435 µM]

Clc1ccc2c(c1)Nc1ccccc1S2
inactive: outcome [1] | outcome [2] | outcome [4] | outcome [16] | Potency [5] | outcome [6] | outcome [7] | Potency [9] | Potency [13] | Potency [14]
active: Potency [8] 33.5 µM | Potency [10] 3.89 µM | Potency [12] 0.347 µM

C=CCOC(=O)CCCCCCCC
active: Potency [9] 63.8 µM | Potency [12] 40.2 µM
inactive: outcome [1] | outcome [2] | outcome [4] | Potency [5] | outcome [6] | outcome [7] | Potency [8] | Potency [10] | Potency [11] | Potency [13] | Potency [14]

CCCCCCCCCCCCCCCCN(C)C
active: Potency [9] 3.19 µM
inactive: activity change, negative = cytotoxicity [1] 16.2% [at 6.97 µM] | activation [2] 0.329% [at 6.97 µM] | activity change, negative = cytotoxicity [4] 1.81% [at 8.39 µM] | caspase activation [16] 0.737% [at 8.39 µM] | activity change, negative = cytotoxicity [5] -2.77% [at 8.39 µM] | caspase-3/7 activation [6] -0.483% [at 8.39 µM] | activity change, negative = cytotoxicity [7] -1.8% [at 8.39 µM] | activity change, negative = inhibition [10] -5.94% [at 10.5 µM] | activity change, negative = inhibition [11] -0.0403% [at 10.5 µM] | activity change, negative = inhibition [12] -22.3% [at 10.5 µM] | activity change, negative = inhibition [13] -6.11% [at 6.97 µM] | activity change, negative = inhibition [14] -0.256% [at 10.5 µM]

CC/C=C\CCCCCCCCCCOC(C)=O
inactive: outcome [1] | outcome [2] | outcome [4] | outcome [16] | Potency [5] | outcome [6] | outcome [7] | Potency [9] | Potency [10] | Potency [12] | Potency [13] | Potency [14]

COC(=O)c1ccc(C(=O)O)cc1
inactive: outcome [1] | outcome [2] | outcome [4] | Potency [5] | outcome [6] | outcome [7] | Potency [8] | Potency [10] | Potency [12] | Potency [13] | Potency [14]

Cc1cc(C)c(C)c(C)c1
inactive: outcome [1] | outcome [2] | outcome [4] | Potency [5] | outcome [6] | outcome [7] | Potency [8] | Potency [9] | Potency [10] | Potency [11] | Potency [12] | Potency [13] | Potency [14]
